From PubChem BioAssay
D2 ag-1: agonists of human D2 dopamine receptor (beta-arrestin). P14416. DiscoveRx PathHunter D2 beta-arrestin, luminescence, 90 min; 100% = 57 uM dopamine signal. activation, % (no concentration beside the values). 360,000 tested, 0.084% active. AID 624465; in the data active means activation above about 40%
Target sequence (P14416 whole entry, looked up): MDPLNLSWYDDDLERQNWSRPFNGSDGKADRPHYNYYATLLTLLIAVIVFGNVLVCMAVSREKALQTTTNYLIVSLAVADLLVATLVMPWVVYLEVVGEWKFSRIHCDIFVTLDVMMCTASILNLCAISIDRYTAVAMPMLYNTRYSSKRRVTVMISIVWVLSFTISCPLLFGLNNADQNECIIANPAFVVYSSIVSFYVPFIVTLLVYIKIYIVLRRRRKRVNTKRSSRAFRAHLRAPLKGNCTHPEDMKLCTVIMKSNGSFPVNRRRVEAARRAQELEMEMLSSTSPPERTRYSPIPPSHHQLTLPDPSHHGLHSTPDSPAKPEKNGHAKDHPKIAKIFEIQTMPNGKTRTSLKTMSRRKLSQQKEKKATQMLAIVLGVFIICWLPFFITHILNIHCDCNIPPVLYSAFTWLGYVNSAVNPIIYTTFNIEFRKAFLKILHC
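DiscoveRx PathHunter D2 beta-arrestin cells (2,100/well) attached overnight, then compound-stimulated 90 min at 37 C in HBSS/10 mM HEPES/0.1% Tween-20 buffer; beta-galactosidase complementation read by luminescence after 1 h at ambient temperature. Dopamine 57 uM final (EC100) as control.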
D2 antagonist: D2 dopamine receptor (human) antagonism. P14416. HEK293 TREx D2 cells, calcium flux, dopamine EC80. inhibition, % at 10 µM. 340,000 tested, 2% active; in the data active means inhibition above about 30%; inactive means below that, where a call was filed; further: 0% is about no effect
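Compounds are added to dye-loaded, induced HEK293 T-REx cells coupled to calcium release via D2; after a 3 min kinetic read an EC80 dopamine stimulus is given and fluorescence is recorded for 3 more min.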
D2 PAM-1: human D2 receptor positive allosteric modulation | P14416 | DiscoveRx D2 beta-arrestin cells, luminescence, 90 min; 100% = 57 uM dopamine signal | potentiation, % (test concentration not listed) | 360,000 tested, 0.23% active; in the data active means potentiation above about 50%
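D2 cells co-treated with compound plus 50 nM dopamine (EC20) for 90 min at 37 deg C to detect potentiation. Beta-arrestin recruitment was read as enzyme-fragment luminescence after 1 h at ambient temperature. Full response was set by 57 uM dopamine.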
D2 PAM-2: positively modulates the human D2 dopamine receptor allosterically. P14416. HEK293 T-REx D2, calcium flux, EC20 dopamine potentiation. potentiation, % at 10 µM. 340,000 tested, 0.34% active. AID 485347;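 active means potentiation over 3 SD above the plate norm, cut at about 30% in these data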; further: 0% is about no effect
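Cells plated with tetracycline inducer and held overnight at 30 C; calcium dye loaded 30–90 min at room temperature; baseline taken, compound added and read 180 s; EC20 dopamine then added and read 180 s.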
D2 ag-2: D2 dopamine receptor (human) agonism; activation, % at 2 µM; HEK293 T-REx D2 cells, calcium flux agonist mode; P14416; 340,000 tested, 0.53% active;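 active means activation over 3 SD above normal in the single-dose calcium agonist read, cut at about 30% in these data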; further: 0% is about no effect
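Calcium-flux readout, 1 cycle/sec over 180 s following compound pin transfer, in inducible HEK293 Trex D2 cells (force-coupled); dopamine controls included. Positive calcium responses during this window marked compounds as potential agonists.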
* hit, by the source's call; ? = inconclusive; nt = no result shown. Compounds with a hit are over-represented: about 2.4% of the library has one in this group of screens.

SMILES	D2 ag-1	D2 antagonist	D2 PAM-1	D2 PAM-2	D2 ag-2
CCOC(=O)CCn1nc(C)c2c(C)n(-c3ccccc3)nc2c1=O	nt	nt	nt	-2	0
O=C(O)c1ccccc1SCC(=O)N1c2ccccc2Sc2ccccc21	?	-6	62*	-4	-1
CC(CCc1ccccc1)NC(=O)C1CCC1 (stereo not given)	-4	nt	-1	nt	nt
CCc1ccc2[nH]c(=O)c(C(c3nnnn3Cc3ccc(OC)cc3)N3CCOCC3)cc2c1 (stereo not given)	-3	-6	-8	3	0
O=C(CSc1nc2c(c(=O)[nH]1)CCC2)Nc1ccccc1C(F)(F)F	nt	nt	nt	-2	0
Cc1ccc(C(=O)NCc2ccccc2F)cc1S(=O)(=O)N1CCCC1	2	-30	-10	12	1
COc1ccc(CCNC(=O)CN(C)S(=O)(=O)c2cccs2)cc1	-3	32*	6	-11	0
O=C1CC(c2ccco2)CC(O)=C1C=NCCN1CCNCC1 (stereo not given)	-1	-6	-1	-5	1
COc1ccc(NC(=O)CSc2nnc(NC(=O)c3ccco3)s2)cc1OC	-1	1	-19	-4	-1
Brc1ccc(NC2=Nc3ccccc3CC2)cc1	0	8	-8	-14	1
CN(C(=O)CS(=O)(=O)Cc1ccccc1Cl)c1ccccc1	1	3	4	-12	0
Nc1nc(-c2ccc(Cl)cc2)cn1N	-3	30*	-6	5	0
COCC(C)n1c(COc2ccccc2F)nnc1SCC(=O)c1c(N)n(C)c(=O)n(C)c1=O (stereo not given)	-4	-7	-7	15	1
Cc1cc(Cl)ccc1OC(C)C(=O)NCCc1ccc2c(c1)OCCO2 (stereo not given)	-3	64*	-5	-7	1
CC1CCCCN1C(=O)C12CCC(C)(C(=O)C1)C2(C)C (stereo not given)	-1	nt	0	nt	nt
CCOc1ccc(NC(=O)CCC(=O)NNC(=O)COc2ccccc2C)cc1	-5	36*	0	-4	-1
CC12CN3CC(C)(CN(C1)C3c1ccc([N+](=O)[O-])o1)C2 (stereo not given)	3	32*	1	-8	0
N#CCCCSc1ncccc1-c1nc2ccccc2[nH]1	0	-6	1	4	0
CCC(C)(C)NC(=O)CN(CCc1cccc(C)c1)C(=O)c1csnn1	3	-7	-3	-1	0
CC1=CC(c2ccccc2)n2nc(NS(=O)(=O)c3ccc(C)cc3)nc2N1 (stereo not given)	0	121*	-5	-3	-1
COc1ccc(C(C)=O)cc1COC(=O)Cc1n[nH]c(=O)c2ccccc12	-3	33*	-3	5	0
COC(C/C=C/[C@H](O)[C@H](C)OCc1ccccc1)OC	0	nt	-1	nt	nt
Cc1ccc(NC(=S)Nc2ccc3[nH]c(=O)[nH]c3c2)cc1	-3	-4	-3	0	1
NS(=O)(=O)c1ccc(CCNC(=O)COc2ccc3c4c(c(=O)oc3c2)CCC4)cc1	-1	5	-14	40*	0
CC1=C(C(=O)OCc2ccccc2)C(c2ccccc2Br)NC(=O)N1 (stereo not given)	97*	0	?	1	1
SMILES	D2 ag-1	D2 antagonist	D2 PAM-1	D2 PAM-2	D2 ag-2
C/C(=N\Nc1nccnc1Cl)c1ccc(Br)cc1	4	2	0	3	1
CCOc1ccc(-c2c(C(=O)N/N=C/c3ccc(C)o3)nnn2-c2nonc2N)cc1	-4	8	-1	-5	0
CCOC(=O)C1CCN(CC(O)COc2ccc(C(C)(C)C)cc2)CC1 (stereo not given)	?	26	-7	6	0
CCOc1ccccc1C(=O)NC1CCN(Cc2ccccc2)CC1	2	89*	-13	-26	1
O=C(NCCN1CCOCC1)c1cccc(NS(=O)(=O)c2ccc(Br)cc2)c1	1	33*	-16	8	0
Cc1ccc2cc(CNC[C@H]3O[C@@H](n4cc(C)c(=O)[nH]c4=O)C[C@@H]3O)c(N3CCOCC3)nc2c1	-10	nt	-1	nt	nt
CN(C)CCN(Cc1ccccc1)S(=O)(=O)c1ccc2[nH]c(=O)ccc2c1	nt	nt	nt	-3	1
CN(C)CCOCCOc1ccc(Cl)cc1C(C)(C)C	-5	64*	-10	-17	0
COc1cc2c(cc1OC)CN(Cc1ccc(C)cc1)CC2	0	56*	-17	-27	0
Cc1ccc(CN2CC34C=CC(O3)C(C(=O)NCc3ccc5c(c3)OCO5)C4C2=O)cc1 (stereo not given)	-2	nt	0	nt	nt
COc1ccc(N2C(=O)C(Cl)=C(N3CCN(Cc4ccccc4)CC3)C2=O)cc1	-2	nt	1	nt	nt
CCSc1ccc2c(c1)N(CCCN1CCN(C)CC1)c1ccccc1S2	-6	83*	-37	-23	1
Cc1ccc(C)c(OCc2cc(C(=O)N(C)Cc3nccn3C)no2)c1	-2	3	-8	-3	35*
CC1Cc2ccccc2N1C(=O)C12CCC(C)(C(=O)C1)C2(C)C (stereo not given)	0	32*	-15	nt	1
COc1ccc(C(=O)N2CCN(S(=O)(=O)c3ccc(Cl)cc3)CC2)cc1OC	3	0	-3	6	1
Cc1ccc2occ(C(=O)c3ccco3)c(=O)c2c1	-1	39*	-2	2	-1
O=C(N/N=C/c1c(F)cccc1Cl)C(=O)N1CCCCCC1	-2	13	-11	-1	0
Cc1ccc(SCC(=O)OCC(=O)N(C)CC(=O)Nc2ccccc2Cl)cc1C	1	33*	6	-1	2
O=S(=O)(c1cc(Cl)cc(Cl)c1)N1CCCC1c1nc2ccccc2s1 (stereo not given)	-1	0	-1	43*	1
c1ccc(CCCCNCC2COc3ccccc3O2)cc1 (stereo not given)	-2	96*	-5	-43	8
Cc1ccc(S(=O)(=O)Nc2c(O)ccc3ccccc23)cc1	56*	nt	8	nt	nt
Cc1ccc[n+](C(C)C(=O)Nc2ccc([N+](=O)[O-])cc2C)c1 (stereo not given)	-3	21	-9	-2	-3
COc1ccc(OC)c(NC(=O)Nc2ccc(Cl)cc2)c1	-1	46*	-27	-25	-2
FC(F)(F)c1ccccc1/C=N/N1CCN(Cc2ccccc2)CC1	0	30*	-21	-21	-1
CCOC(=O)C1=C(O)C(=O)N(c2ccc(S(N)(=O)=O)cc2)C1c1cccc([N+](=O)[O-])c1 (stereo not given)	0	22	2	4	0
Cc1cccc2sc(NC(=O)C3CCN(S(=O)(=O)c4cc([N+](=O)[O-])ccc4Cl)CC3)nc12	?	nt	64*	0	nt
